What all share (experiment): DAPPL (digital affinity profiling via proximity ligation, sequencing); 10 mM Tris-HCl pH 7.5, 50 mM NaCl, 1 mM DTT, 4% glycerol, room temperature, 30 min; GST-TFs on glutathione beads, 16-mer random dsDNA library, 0.1% formaldehyde crosslink after washing; high values mean tight binding
Holding throughout (settings): protein: recombinant; tags: N-terminal GST; dsDNA, one strand shown

The target of experiment [1] is T1, FLI1 (Homo sapiens, UniProt Q01543 1-452).
T1 sequence: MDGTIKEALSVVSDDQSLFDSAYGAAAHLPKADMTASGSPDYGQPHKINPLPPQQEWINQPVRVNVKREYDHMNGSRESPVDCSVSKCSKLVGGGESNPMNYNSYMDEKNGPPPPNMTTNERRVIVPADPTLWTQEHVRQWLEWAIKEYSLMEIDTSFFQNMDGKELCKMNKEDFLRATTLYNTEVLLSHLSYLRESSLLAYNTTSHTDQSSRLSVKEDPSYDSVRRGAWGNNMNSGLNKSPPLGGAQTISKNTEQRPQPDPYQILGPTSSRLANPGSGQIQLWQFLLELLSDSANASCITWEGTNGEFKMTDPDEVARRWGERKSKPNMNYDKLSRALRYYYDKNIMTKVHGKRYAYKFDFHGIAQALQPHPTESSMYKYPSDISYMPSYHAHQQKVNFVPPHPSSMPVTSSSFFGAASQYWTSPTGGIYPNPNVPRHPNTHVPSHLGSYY
In outline: (§1)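 Human transcription factors were made in yeast as GST fusions, captured on glutathione beads and barcoded with DNA. With a tag-only sample included, the pool was incubated with 200 nmole of a random double-stranded 16-mer DNA library in Tris/NaCl/DTT/glycerol buffer at room temperature for 30 min, then crosslinked with 0.1% formaldehyde after washing, ligated by proximity, amplified and sequenced. For binding signal, each hexamer's read frequency for a factor is divided by its frequency for the tag-only sample.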

Experiment [2] addresses T2, ELK1 (Homo sapiens, UniProt P19419 1-428).
T2 sequence: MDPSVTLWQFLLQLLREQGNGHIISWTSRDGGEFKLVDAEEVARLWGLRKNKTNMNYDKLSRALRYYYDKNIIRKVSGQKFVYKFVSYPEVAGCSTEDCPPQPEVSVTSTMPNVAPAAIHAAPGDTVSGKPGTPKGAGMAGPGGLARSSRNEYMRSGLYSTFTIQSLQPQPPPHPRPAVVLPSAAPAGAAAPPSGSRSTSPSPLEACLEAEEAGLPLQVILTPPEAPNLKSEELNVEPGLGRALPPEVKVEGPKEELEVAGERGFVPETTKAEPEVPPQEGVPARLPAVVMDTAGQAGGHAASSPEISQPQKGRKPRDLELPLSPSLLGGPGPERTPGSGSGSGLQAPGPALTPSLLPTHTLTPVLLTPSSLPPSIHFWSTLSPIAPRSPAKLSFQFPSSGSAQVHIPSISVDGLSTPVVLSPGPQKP
In outline:
as §1

For experiment [3], the target named is T3, GABPA (Homo sapiens, UniProt Q06546 1-454).
T3 sequence: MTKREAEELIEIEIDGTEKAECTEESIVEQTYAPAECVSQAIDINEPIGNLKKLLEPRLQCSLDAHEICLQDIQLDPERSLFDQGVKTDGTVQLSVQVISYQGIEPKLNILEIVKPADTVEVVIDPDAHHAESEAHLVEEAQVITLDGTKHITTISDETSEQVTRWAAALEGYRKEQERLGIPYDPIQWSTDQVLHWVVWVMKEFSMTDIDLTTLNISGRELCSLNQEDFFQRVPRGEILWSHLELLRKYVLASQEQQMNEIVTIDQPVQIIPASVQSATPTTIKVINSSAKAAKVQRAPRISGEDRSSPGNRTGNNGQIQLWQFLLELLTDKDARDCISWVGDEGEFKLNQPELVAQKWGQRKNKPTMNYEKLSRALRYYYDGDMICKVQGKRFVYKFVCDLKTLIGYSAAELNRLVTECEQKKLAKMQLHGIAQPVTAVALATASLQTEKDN
Summed up: as §1

In experiment [4] the target is T4, ERG (Homo sapiens, UniProt P11308 1-479).
T4 sequence: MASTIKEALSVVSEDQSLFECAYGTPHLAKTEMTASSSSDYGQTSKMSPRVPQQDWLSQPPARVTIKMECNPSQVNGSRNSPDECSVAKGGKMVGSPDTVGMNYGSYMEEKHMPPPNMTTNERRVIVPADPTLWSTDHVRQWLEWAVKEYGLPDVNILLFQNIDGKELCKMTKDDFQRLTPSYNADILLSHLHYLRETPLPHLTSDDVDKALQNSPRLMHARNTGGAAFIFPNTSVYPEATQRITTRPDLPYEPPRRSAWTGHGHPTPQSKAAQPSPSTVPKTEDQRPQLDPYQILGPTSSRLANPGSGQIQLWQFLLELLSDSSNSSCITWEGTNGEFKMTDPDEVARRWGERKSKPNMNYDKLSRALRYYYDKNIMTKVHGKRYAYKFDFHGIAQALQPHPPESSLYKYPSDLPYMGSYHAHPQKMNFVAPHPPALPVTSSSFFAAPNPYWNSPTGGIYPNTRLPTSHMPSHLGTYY
Summed up:
as §1

For experiment [5], the target named is ELF1 (Homo sapiens, UniProt P32519 1-619). Summed up:
as §1

Experiment [6] deals with T5, EHF (Homo sapiens, UniProt Q9NZC4 1-300).
T5 sequence: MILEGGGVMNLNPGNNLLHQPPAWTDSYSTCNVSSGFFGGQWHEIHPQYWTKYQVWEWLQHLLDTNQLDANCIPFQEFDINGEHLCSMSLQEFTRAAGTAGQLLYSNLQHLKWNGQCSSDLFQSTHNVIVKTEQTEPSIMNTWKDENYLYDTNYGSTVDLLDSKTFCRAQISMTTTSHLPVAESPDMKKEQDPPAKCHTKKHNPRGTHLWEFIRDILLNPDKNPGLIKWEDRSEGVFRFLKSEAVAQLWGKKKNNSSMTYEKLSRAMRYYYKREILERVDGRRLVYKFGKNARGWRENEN
Summed up: as §1

Experiment [7] has as its target SPI1 (Homo sapiens, UniProt P17947 1-270). Summed up:
as §1

The target of experiment [8] is SPIB (Homo sapiens, UniProt Q01892 1-262). Summed up:
as §1

Experiment [9] addresses T6, ELK3 (Homo sapiens, UniProt P41970 1-407).
T6 sequence: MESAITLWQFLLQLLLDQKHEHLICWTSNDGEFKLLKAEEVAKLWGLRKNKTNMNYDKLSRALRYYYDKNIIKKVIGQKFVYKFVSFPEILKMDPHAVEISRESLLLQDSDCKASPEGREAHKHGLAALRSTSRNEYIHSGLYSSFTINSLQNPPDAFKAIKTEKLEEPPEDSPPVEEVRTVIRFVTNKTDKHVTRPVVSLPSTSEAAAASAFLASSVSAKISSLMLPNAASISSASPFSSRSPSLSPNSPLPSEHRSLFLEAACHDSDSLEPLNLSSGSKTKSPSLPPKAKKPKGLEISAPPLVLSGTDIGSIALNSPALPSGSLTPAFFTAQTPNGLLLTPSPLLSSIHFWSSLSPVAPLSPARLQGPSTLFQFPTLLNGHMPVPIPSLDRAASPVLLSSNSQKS
In outline: as §1

Results on 7 sequences are retold here after PMC7862700, “An all-to-all approach to the identification of sequence-specific readers for epigenetic DNA modifications on cytosine”.

Chain of SPIB (Q01892 whole entry): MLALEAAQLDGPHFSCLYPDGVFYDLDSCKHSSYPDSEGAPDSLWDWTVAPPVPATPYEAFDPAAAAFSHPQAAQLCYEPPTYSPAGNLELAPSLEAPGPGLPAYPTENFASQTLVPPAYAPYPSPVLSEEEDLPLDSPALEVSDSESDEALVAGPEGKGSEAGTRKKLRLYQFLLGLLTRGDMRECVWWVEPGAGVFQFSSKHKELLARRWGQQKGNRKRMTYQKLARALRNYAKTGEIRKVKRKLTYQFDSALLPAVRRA
Chain of ELF1 (P32519 whole entry): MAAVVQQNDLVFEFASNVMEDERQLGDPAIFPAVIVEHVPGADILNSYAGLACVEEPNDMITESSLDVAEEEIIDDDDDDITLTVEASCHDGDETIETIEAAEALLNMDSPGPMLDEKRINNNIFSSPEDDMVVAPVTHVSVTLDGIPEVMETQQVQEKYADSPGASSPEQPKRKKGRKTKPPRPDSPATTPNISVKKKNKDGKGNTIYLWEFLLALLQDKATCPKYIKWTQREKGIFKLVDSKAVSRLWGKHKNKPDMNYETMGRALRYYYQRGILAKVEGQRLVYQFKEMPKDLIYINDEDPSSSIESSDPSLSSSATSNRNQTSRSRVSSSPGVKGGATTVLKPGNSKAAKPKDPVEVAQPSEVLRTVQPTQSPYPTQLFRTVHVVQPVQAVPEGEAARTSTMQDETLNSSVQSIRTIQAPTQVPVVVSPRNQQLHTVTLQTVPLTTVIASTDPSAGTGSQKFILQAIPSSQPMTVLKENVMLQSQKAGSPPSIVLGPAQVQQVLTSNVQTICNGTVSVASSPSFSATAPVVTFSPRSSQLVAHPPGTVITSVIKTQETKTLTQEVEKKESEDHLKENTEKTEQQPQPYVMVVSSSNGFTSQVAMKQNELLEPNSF

For TTCCCC, the binding signal in experiment [1] was 1.74 fold enrichment (6-mer frequency, TF over GST control); in experiment [2], 1.58 fold enrichment (6-mer frequency, TF over GST control); in experiment [3] it was 1.71 fold enrichment (6-mer frequency, TF over GST control); in experiment [4], 1.67 fold enrichment (6-mer frequency, TF over GST control); in [5], 1.72 fold enrichment (6-mer frequency, TF over GST control); in experiment [6], 1.68 fold enrichment (6-mer frequency, TF over GST control). For the same sequence, the binding signal in experiment [7] is 2.54 fold enrichment (6-mer frequency, TF over GST control); in experiment [8], 1.66 fold enrichment (6-mer frequency, TF over GST control); in experiment [9], 1.61 fold enrichment (6-mer frequency, TF over GST control).

Regarding CTCGGC, the binding signal was 1.47 fold enrichment (6-mer frequency, TF over GST control) in experiment [1]; 1.33 fold enrichment (6-mer frequency, TF over GST control) in experiment [2]; 1.39 fold enrichment (6-mer frequency, TF over GST control) in experiment [3]; 1.26 fold enrichment (6-mer frequency, TF over GST control) in experiment [4]; 1.38 fold enrichment (6-mer frequency, TF over GST control) in experiment [5]; 1.52 fold enrichment (6-mer frequency, TF over GST control) in experiment [6]. Also, the binding signal in [7] was 1.45 fold enrichment (6-mer frequency, TF over GST control); in experiment [8] it was 1.27 fold enrichment (6-mer frequency, TF over GST control); in experiment [9] it was 1.39 fold enrichment (6-mer frequency, TF over GST control).

On to AAAAAC, for which the binding signal was 1.31 fold enrichment (6-mer frequency, TF over GST control) in [1]; 1.12 fold enrichment (6-mer frequency, TF over GST control) in experiment [2]; 1.26 fold enrichment (6-mer frequency, TF over GST control) in experiment [3]; 1.26 fold enrichment (6-mer frequency, TF over GST control) in [4]; 1.23 fold enrichment (6-mer frequency, TF over GST control) in experiment [5]; 1.28 fold enrichment (6-mer frequency, TF over GST control) in [6]. For the same sequence, the binding signal in experiment [7] is 1.46 fold enrichment (6-mer frequency, TF over GST control); in experiment [8], 1.24 fold enrichment (6-mer frequency, TF over GST control); in experiment [9], 1.31 fold enrichment (6-mer frequency, TF over GST control).

On to GACATT, for which the binding signal in experiment [1] is 1.16 fold enrichment (6-mer frequency, TF over GST control); in experiment [2], 1.17 fold enrichment (6-mer frequency, TF over GST control); in experiment [3], 1.12 fold enrichment (6-mer frequency, TF over GST control); in experiment [4], 1.15 fold enrichment (6-mer frequency, TF over GST control); in experiment [5] it was 1.16 fold enrichment (6-mer frequency, TF over GST control); in experiment [6] it was 1.11 fold enrichment (6-mer frequency, TF over GST control). The binding signal in experiment [7] is 1.13 fold enrichment (6-mer frequency, TF over GST control); in experiment [8] it was 1.16 fold enrichment (6-mer frequency, TF over GST control); in experiment [9] it was 1.02 fold enrichment (6-mer frequency, TF over GST control).

GATACT: the binding signal in [1] is 1.14 fold enrichment (6-mer frequency, TF over GST control); in experiment [2], 1.01 fold enrichment (6-mer frequency, TF over GST control); in [3] it was 1.2 fold enrichment (6-mer frequency, TF over GST control); in [4], 1.21 fold enrichment (6-mer frequency, TF over GST control); in experiment [5], 1.1 fold enrichment (6-mer frequency, TF over GST control); in experiment [6], 1.21 fold enrichment (6-mer frequency, TF over GST control). Further, the binding signal in experiment [7] is 1.12 fold enrichment (6-mer frequency, TF over GST control); in [8] it was 1.16 fold enrichment (6-mer frequency, TF over GST control); in experiment [9], 1.09 fold enrichment (6-mer frequency, TF over GST control).

Turning to TTAAAT, the binding signal in experiment [1] is 1.17 fold enrichment (6-mer frequency, TF over GST control); in [2], 1.11 fold enrichment (6-mer frequency, TF over GST control); in [3], 1.1 fold enrichment (6-mer frequency, TF over GST control); in [4], 1.11 fold enrichment (6-mer frequency, TF over GST control); in experiment [5], 1.19 fold enrichment (6-mer frequency, TF over GST control); in [6] it was 1.14 fold enrichment (6-mer frequency, TF over GST control). Further, the binding signal in [7] was 1.12 fold enrichment (6-mer frequency, TF over GST control); in [8], 1.13 fold enrichment (6-mer frequency, TF over GST control); in experiment [9], 1.25 fold enrichment (6-mer frequency, TF over GST control).

As for TGTCAC, the binding signal in experiment [1] was 1.15 fold enrichment (6-mer frequency, TF over GST control); in experiment [2], 1.11 fold enrichment (6-mer frequency, TF over GST control); in experiment [3] it was 1.22 fold enrichment (6-mer frequency, TF over GST control); in experiment [4] it was 1.11 fold enrichment (6-mer frequency, TF over GST control); in [5], 1.23 fold enrichment (6-mer frequency, TF over GST control); in [6] it was 1.22 fold enrichment (6-mer frequency, TF over GST control). Also, the binding signal was 1.21 fold enrichment (6-mer frequency, TF over GST control) in [7]; 1.31 fold enrichment (6-mer frequency, TF over GST control) in experiment [8]; 1.2 fold enrichment (6-mer frequency, TF over GST control) in experiment [9].
